# The list is not random: actives were taken first. Their share in the collection is about 7.3%.
# HCV inh: inhibitors of hepatitis C virus infection | Huh7.5.1 HCVcc-Cre infection, luciferase reporter, 44 h | Potency, µM (top dose mostly 41.8 µM), hits mostly inhibitors | hit rate 3.4% among 340,000; active = well fitted inhibition curve with a large enough effect; inconclusive = small, poorly fitted or top-dose-only effect, or another doubt; inactive = no such curve, though single readings can be large or run the other way
#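 A cell-based infection assay in which seeded cells (1,000 per well) receive test compound after 4 h, are inoculated with HCVcc-Cre at approximately 0.5 moi, and are incubated 44 h before luminescence detection.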
# Vaccinia Venus: inhibitors of vaccinia virus (Venus reporter). Vaccinia virus Venus reporter expression, fluorescence. Potency, µM (top dose mostly 36.5 µM), hits mostly inhibitors. hit rate 0.46% among 330,000. AID 720580; calls by dose curve; tested in A549 cells; also: nearly all actives have a fitted effect of over 30% in size
# HCMV antiviral: inhibitors of human cytomegalovirus; HFF cells, HCMV-luciferase reporter, 72 h; hits give low values; activity change, negative = inhibition, % at 57.5 µM; hit rate 4.5% among 410,000; in the data active = activity change below about -60%; inconclusive = no clear call, values can overlap the other calls; inactive = above about -39%
#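 Human foreskin fibroblasts infected with luciferase-reporter HCMV at MOI 1 PFU/cell, compounds at two doses. Luciferase measured 72 h post infection; normalized to buffer-only basal and Salinomycin (10uM) controls.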
# FMDV antiviral: blocks foot and mouth disease virus. FMDV antiviral cell-based qHTS. Potency, µM (titrated, usually from 57.9 µM), hits mostly inhibitors. hit rate 1.2% among 410,000; calls by dose curve; tested in HEK293T cells; also: read-out not given here; nearly all actives have a fitted effect of over 45% in size
# VACV mCherry inh: inhibitors of vaccinia virus infection (mCherry reporter signal); hit rate 0.63% among 310,000; AID 720579; Potency, µM (doses to about 36.5 µM), hits mostly inhibitors; Vaccinia virus mCherry reporter infection, fluorescence; calls by dose curve; tested in A549 cells; also: nearly all actives have a fitted effect of over 35% in size
# Numbers stand for hits; – = inactive; ? = inconclusive; · = no result shown; ! = not confirmed by another sample; [ ] = remark or other dose.
SMILES,HCV inh,Vaccinia Venus,HCMV antiviral,FMDV antiviral,VACV mCherry inh
CCO[C@@H]1OC(C(=O)N2CCN(Cc3ccc4c(c3)OCO4)CC2)=C[C@H](c2coc3ccccc3c2=O)[C@H]1CCCO,–,–,-89,–,–
CCO[C@H]1OC(C(=O)N2CCN(C)CC2)=C[C@@H](c2coc3ccccc3c2=O)[C@@H]1CCCO,–,–,–,–,–
Nc1cccc2c1C(=O)N(C(=O)c1ccco1)C2=O,–,–,–,–,–
COc1cc(C2c3cc4c(cc3OC(N3CCOCC3)C2C)OCO4)cc(OC)c1OC(C)=O (configuration not stated),–,?,–,–,–
CCOC(=O)N1CCc2c(sc3c2c(=O)n(Cc2ccccc2)c(=O)n3Cc2c(F)cccc2Cl)C1,·,–,-68.1,–,–
COC(=O)c1c(-c2ccc(Cl)cc2)noc1N1CCN(c2cccc(C)c2C)CC1,·,–,–,?,–
COc1cc2c(oc(=O)c3cc(C)cc(OC)c32)c2c(C3OC(C)C(O)C(C)(O)C3O)ccc(O)c12 (configuration not stated),?,?,-69,–,?
O=C(Nc1ccc(Cl)c(Cl)c1)Nc1nnc(CSc2ccccc2)s1,?,–,-99.4,?,–
COc1ccc(CCNC(=O)CCc2cn(Cc3ccc(F)cc3)c3ccccc23)cc1OC,·,–,–,–,–
Nc1[nH]n2c(=O)cc(-c3ccccc3)nc2c1N=Nc1ccccc1,–,–,-78.7,–,·
Cc1cc(C)nc(NC(=O)c2c(F)c(F)c(F)c(C(=O)Nc3cc(C)cc(C)n3)c2F)c1,–,·,–,25µM,·
COc1ccccc1OCC(=O)N(Cc1ccco1)Cc1ccccc1F,·,–,–,–,–
CCn1cc(C(=O)N(C)c2ccc(C(C)C)cc2)c2cc(OC)c(OC)cc2c1=O,·,–,–,–,–
O=C(CCCn1c(=O)c2cccn2c2ccccc21)Nc1cccc(Cl)c1,·,–,-70,–,–
CCC1Sc2ccc(S(=O)(=O)Nc3ccc(OC)c(OC)c3)cc2NC1=O (configuration not stated),10µM,–,-76,–,–
CC(C)(C)OC(=O)N1CCc2nc3ccccc3c(N)c2C1=O,·,·,–,·,·
CC1CCN(C(=O)C2CCN(S(=O)(=O)c3cc(Cl)ccc3Cl)CC2)CC1,–,–,-87,–,–
O=C(N/C(=C/c1ccc(Br)cc1)C(=O)N1CCOCC1)c1cccs1,–,–,-62,–,–
OCC1(Cc2ccccc2)CCCN(Cc2cn[nH]c2-c2ccccc2)C1 (configuration not stated),–,–,–,–,–
COc1ccc(OC)c(-n2cnc3cc(C(=O)NCCc4ccccc4)ccc32)c1,·,–,–,–,–
NC(=O)c1nn(CC(=O)Nc2cccc(S(=O)(=O)N3CCCCCC3)c2)c(=O)c2ccccc12,?,·,–,–,·
CC(=O)N(Cc1ccc2c(c1)OCO2)Cc1cc2ccc(C)cc2nc1-c1cccc(C)c1,·,–,·,–,–
O=C(Nc1cccnc1)c1cn(-c2ccccc2)nc1-c1cccs1,?,–,–,·,–
O=C(c1cccnc1)N1CC(=O)N2[C@@H](CO)[C@H](c3ccc(Br)cc3)[C@@H]2C1,·,·,–,·,·
COc1cc(NC(=O)c2cc3cc4ccc(OC)c(Cl)c4nc3s2)cc(OC)c1,·,–,–,–,–
SMILES,HCV inh,Vaccinia Venus,HCMV antiviral,FMDV antiviral,VACV mCherry inh
Cc1cc(-c2nn(-c3ccccc3F)cc2CN2CCCC(CO)C2)c(C)s1 (configuration not stated),?,–,-86,–,?
CNc1ccc(Br)cc(C(=O)/C=C/c2cccc(Cl)c2Cl)c1=O,?,·,–,20µM,·
COc1ccc(S(=O)(=O)N2CCN(c3ccc(F)cc3)CC2)cc1OC,–,·,–,–,·
COc1ccc(OC)c2sc(NC(=O)c3ccc(Cl)s3)nc12,–,?,–,–,–
Cc1cc(C(=O)COC(=O)CCc2nc3ccccc3c(=O)[nH]2)c(C)n1CC1CCCO1 (configuration not stated),–,–,·,–,–
Cc1ccc(NC(=O)C2CCCN2S(=O)(=O)c2cccc3cccnc23)cc1C (configuration not stated),·,–,–,–,–
C[C@@H]1CN([C@@H](C)CO)C(=O)Cc2cc(NC(=O)Nc3ccc(C(F)(F)F)cc3)ccc2O[C@@H]1CN(C)S(=O)(=O)c1ccc(Cl)cc1,?,11.2µM,–,?,?
O=[N+]([O-])c1cnc(Sc2ccncn2)c([N+](=O)[O-])c1,·,?,–,?,?
O=C(Nc1cccc(C(F)(F)F)c1)C1CCN(S(=O)(=O)c2cccs2)CC1,·,–,?,–,–
CC1CN(C(=O)/C=C/c2ccccc2[N+](=O)[O-])CC(C)O1 (configuration not stated),–,–,?,–,–
CC(C)c1ccc(NC(=O)C2CCC(CNS(=O)(=O)c3ccc4c(c3)CCCC(=O)N4)CC2)cc1 (configuration not stated),·,?,–,25µM,?
O=Cc1ccccc1OCCN1CCCC1=O,–,·,-63,–,·
CCn1cc(C(=O)NCc2ccccc2OC)c(=O)c2cc(S(=O)(=O)N3CCCCCC3)ccc21,·,–,–,–,–
Cc1nn(-c2ccccc2)c(C)c1/C=N/NC(=O)CSc1nnc(SCc2cccc3ccccc23)s1,14.1µM,–,–,–,–
CNc1ccc(Br)cc(C(=O)/C=C/c2cccc(OC)c2OC)c1=O,?,·,-91.7,–,·
C/C(=N\Nc1cc(C(F)(F)F)ccc1Cl)c1ccccc1O,?,–,–,–,–
Cc1cccc(-c2nnc3n(CCc4ccccc4)c(=O)c4ccccc4n23)c1,·,–,–,?,–
CC(C)(C)c1ccc(NC(=O)N2CCCN(c3ccc([N+](=O)[O-])cn3)CC2)cc1,–,?,-73.0,31.6µM,–
O=C(Nc1ccc(OC(F)(F)F)cc1)Nc1cccnc1,–,·,–,–,·
O=C(C1CCN(c2ncnc3c2nc2n3CCCCC2)CC1)N1CCN(c2ccccc2F)CC1,–,–,-64.1!,?,–
CC(C)c1ccc(/C=N/N2CCN(c3ccccn3)CC2)cc1,–,–,-63.1,–,–
CCOc1c2ccc(C(=O)NCCCCc3ccccc3)cc2nn1CC,3.5µM,–,–,–,–
O=C(Nc1cccc(S(=O)(=O)N2CCCCC2)c1)C1CC(=O)N(c2ccc3c(c2)OCCO3)C1 (configuration not stated),12.6µM,·,–,?,·
Cn1ccc(C(=O)OCC(=O)Nc2ccccc2Cl)n1,3.2µM,–,–,–,?
COc1cc2[nH]c(=S)nc(NCc3cccs3)c2cc1OC,25.1µM,–,–,–,–
SMILES,HCV inh,Vaccinia Venus,HCMV antiviral,FMDV antiviral,VACV mCherry inh
O=c1[nH]nc(-c2ccc([N+](=O)[O-])o2)c(=O)[nH]1,–,–,-93.2,–,–
N=c1sccn1CC(=O)Nc1ccc(S(=O)(=O)N2CCOCC2)cc1,–,–,-63,–,?
COc1ccccc1Nc1nc(-c2ccccc2O)nc2ccccc12,3.98µM,–,-69.5,–,–
Clc1ccc2c(NNc3ccccc3Cl)ccnc2c1,–,·,–,–,·
COc1ccc(/C=C/C(=O)c2c(O)cc(C)oc2=O)c(OC)c1,11µM,–,–,–,–
CC(=O)c1c(C)[nH]c(C(=O)NCc2ccc(Cl)cc2)c1C,·,–,–,–,–
Cc1cc(-c2cc(NC(=O)Cc3c[nH]c4ccccc34)ccc2N(C)c2cccnc2)ccc1F,·,·,–,·,·
COc1cccc(CNc2nc(NCC3CC3)nc3ccsc23)c1OC,·,–,?,?,–
COC(=O)c1cccc(C(=O)NCc2nc(-c3cccc(NC(=O)c4ccoc4C)c3)oc2C)c1,·,–,·,22.4µM,–

# Compound activity deposited in PubChem BioAssay by National Center for Advancing Translational Sciences (NCATS).
